aSyn 5UTR act – Activators working through SNCA 5'UTR binding (MLPCN) | alpha-synuclein 5'UTR reporter, activators screen | activity score, % (tested at 7.5 µM), hits read low | 300,000 tested, 7.1% active; in the data active = activity score below about -60%
Each line names hits and unclear results; the compound was inactive in the other large screens. Not all results are given here.

COc1ccc(-n2cnc3sc4c(c3c2=O)CCCC4)cc1	aSyn 5UTR act -88
CC(=O)c1cccc(N/C=C\C(=O)c2ccc(C)cc2)c1	aSyn 5UTR act -159
O=C(Nc1cccc2ccccc12)C12CC3CC(C1)CC(n1cnc([N+](=O)[O-])n1)(C3)C2	none
O=C(/C=C/c1ccco1)Nc1cccnc1	aSyn 5UTR act -122
O=C1C2C3C=CC(CC3)C2C(=O)N1/N=C/c1c[nH]c2ccccc12 (configuration not stated)	aSyn 5UTR act -92
Cc1ccc(-c2nc3cccnc3s2)cc1NC(=O)c1ccco1	aSyn 5UTR act -198.0
CCc1nnc(NC(=O)c2nc(S(=O)(=O)Cc3cccc(C)c3)ncc2Cl)s1	aSyn 5UTR act -114
COC(=O)c1ccc(-c2nc3ccc(C)cc3o2)cc1	aSyn 5UTR act -77
O=C(CSc1ccc(-c2ccc(-n3cccn3)cc2)nn1)Nc1ccccc1F	aSyn 5UTR act -141
N=C1C(c2nc3ccccc3[nH]2)=C(O)CN1c1ccc(F)cc1	aSyn 5UTR act -65
COCCNC(=O)C(c1ccncc1)N(Cc1ccccc1)C(=O)Cn1nnc2ccccc21 (configuration not stated)	aSyn 5UTR act -82
Nc1ccc(-c2nc3ccc(N)cc3[nH]2)cc1	aSyn 5UTR act -62
Cc1cc(-c2ccccc2)nc(N/N=C/c2ccccc2F)n1	aSyn 5UTR act -160
S=C(Nc1cccc2ccccc12)NC1CCCCC1	aSyn 5UTR act -195
O=C(c1cc2ccccc2oc1=O)N(c1ccc(Cl)cc1)C1C=CS(=O)(=O)C1 (configuration not stated)	aSyn 5UTR act -155
Cc1ccc(/C=C/C(=O)Nc2ncc(C)s2)o1	aSyn 5UTR act -207
Cc1ccc(C(=O)/C=C/Nc2cccc(O)c2)cc1	aSyn 5UTR act -194
CCOc1cc(/C=C/C(=O)c2ccc3c(c2)OCCO3)ccc1OCC(=O)N(C)C	aSyn 5UTR act -185.1
Cn1cc(/C=N/n2cnc3scc(-c4ccccc4)c3c2=O)c2ccccc21	none
CCc1nnc(NC(=O)c2ccc(NC(=O)C(C)C)cc2)s1	aSyn 5UTR act -100.6
O=C(Nc1ccccc1O)c1cc2cc(Br)ccc2oc1=O	aSyn 5UTR act -124
O=C(O)C[C@H](O)C[C@H](O)/C=C/c1c(C2CC2)nc2ccccc2c1-c1ccc(F)cc1	none
c1ccc(-c2nc3ccccc3s2)nc1	aSyn 5UTR act -87
O=C(NCCc1ccccc1)c1cccc(Br)c1	aSyn 5UTR act -131
Cc1cccc(OCCCn2c(CO)nc3ccccc32)c1	aSyn 5UTR act -84.4
CCNC(=O)COC(=O)c1ccc(-c2nc3ccccc3s2)s1	aSyn 5UTR act -67
CC(=O)COC(=O)c1ccc2noc(-c3ccccc3)c2c1	aSyn 5UTR act -78
Brc1c(-c2ccc3c(c2)OCO3)nc2ncccn12	aSyn 5UTR act -83.8
COc1ccc(Nc2nc(C)c3ccccc3n2)cc1	aSyn 5UTR act -111
COc1ccc(NCc2nc3ccccc3n2C)cc1	aSyn 5UTR act -129
COc1ccc(N2C(=O)c3ccccc3NC2c2ccc(OC)c(COc3ccccn3)c2)cc1 (configuration not stated)	aSyn 5UTR act -77
CCOc1ccc(-c2cc(C(=O)OC)[nH]n2)cc1	aSyn 5UTR act -103.2
CC(=O)c1cccc(NC(=O)c2cc(=O)c3ccccc3o2)c1	aSyn 5UTR act -62
CCOC(=O)c1ccc(NC(=O)c2nn(C)cc2Br)cc1	aSyn 5UTR act -204
COCCCNC(=O)c1ccc2nc(Cc3ccc(OC)cc3)oc2c1	aSyn 5UTR act -95
Cc1ccc(NC(=S)Nc2cccc3cnccc23)cc1	aSyn 5UTR act -102
Cc1cc(SCC(=O)c2ccccc2)nc(C)n1	aSyn 5UTR act -114.7
O=C(N/N=C/c1cccc([N+](=O)[O-])c1)c1c[nH]c2ccccc12	aSyn 5UTR act -124
COc1cccc(CNc2ccccn2)c1O	aSyn 5UTR act -100
Nc1ccc(C#Cc2c(-c3ccsc3)oc3ccc(N4CCOCC4)cc23)cc1	aSyn 5UTR act -167.8
N#C/C(C(N)=O)=C1/CCc2ccccc2N1	aSyn 5UTR act -63
Cc1cccn2c(=O)c3cc(C(=O)NCc4ccco4)c(=N)n(C4CCCCC4)c3nc12	aSyn 5UTR act -69
O=C(c1ccccc1)c1cc(-c2ccccc2)on1	aSyn 5UTR act -107.9
COc1cc(OC)cc(-c2cc3nc(C)c(CCC(=O)NCc4ccccc4)c(C)n3n2)c1	none
Cc1ccc(-c2nc(C=Nc3ccc(O)cc3)c(O)o2)cc1	aSyn 5UTR act -95
c1cncc(-c2nc3c(ccc4ccccc43)[nH]2)c1	aSyn 5UTR act -192.6
COc1ccc(Oc2nnnn2-c2ccccc2)cc1	aSyn 5UTR act -87
CN(C)CCN(C(=O)c1ccc2c(c1)OCCO2)c1nc2cc3c(cc2s1)OCO3	aSyn 5UTR act -77
O=C(/C=C/c1ccccc1)Nc1cccnc1Oc1ccccc1F	aSyn 5UTR act -126
CC(=O)Nc1nnc(-c2ccc3c(c2)CCCC3)o1	aSyn 5UTR act -67
COc1ccc(C(=O)N/N=C(/C)c2ccc(N3CCCCC3)cc2)cc1	aSyn 5UTR act -68
COc1cccc(CSc2nc3ccccc3[nH]2)c1	aSyn 5UTR act -144.3
CC(C)(C)c1cc(NC(=O)C2CCCO2)no1 (configuration not stated)	aSyn 5UTR act -104
CCOC(=O)c1ccc(NC(=S)NC(=O)c2nn(CC)cc2Br)cc1	aSyn 5UTR act -66
Cc1ccc2nc(/C(C#N)=C/c3ccc(O)c(O)c3)[nH]c2c1	aSyn 5UTR act -222
COc1cc(OC)cc(-c2nc3ccccc3s2)c1	aSyn 5UTR act -286
CC1(C(=O)OCC(=O)c2c[nH]c3ccccc23)CC1(Cl)Cl (configuration not stated)	aSyn 5UTR act -260
Cn1c(CNc2ccc(F)cc2)nc2ccccc21	aSyn 5UTR act -123
COc1ccc([C@@H]2[C@@H]3C(=O)N(C(C)(C)C)C(=O)[C@@H]3[C@]3(Cc4ccccc4)C(=O)N(c4cccc(C)c4)C(=O)N23)cc1	aSyn 5UTR act -63
CN(C)c1ccc(/C=C2\CCCCC2=O)cc1	aSyn 5UTR act -104
COC(=O)c1cnc(SCC(=O)c2ccccc2)n1C	aSyn 5UTR act -94
Cc1ccc(C(=O)Nc2ccc(Nc3ccccc3)cc2)cc1C	aSyn 5UTR act -62.2
c1csc(-c2cn3ccc4ccccc4c3n2)c1	aSyn 5UTR act -209
Cn1cnnc1SCC(=O)c1ccc2c(c1)CCCC2	aSyn 5UTR act -71.2
Cc1ccc(-c2nn(-c3ccccc3)cc2C(=O)Nc2ccc(C)c(S(=O)(=O)N3CCOCC3)c2)cc1	aSyn 5UTR act -110.0
NC(=O)c1ccccc1NC(=O)COc1ccc(Cl)cc1	aSyn 5UTR act -101
COc1ccc(OCCSc2ncnc3nc[nH]c23)cc1	aSyn 5UTR act -81
CN(C)c1ccc(N/C=C/C(=O)C(C)(C)C)cc1	aSyn 5UTR act -77.9
CNc1nc(-c2ccc3c(c2)CCN3C(=O)c2ccccc2F)cs1	aSyn 5UTR act -90
Cc1cccc(/C(N)=N/OC(=O)CCCc2ccccc2)c1	aSyn 5UTR act -89
COc1ccc(-c2nc3ccccn3c2CN2CCN(c3ccccc3F)CC2)cc1	aSyn 5UTR act -76
O=C(NCCc1ccc(Cl)cc1)c1cccs1	aSyn 5UTR act -156
CN(C)c1ccc(/C=C/c2ccc3ccccc3n2)cc1	none
C(=N\Nc1nc(-c2ccccc2)cs1)/c1ccncc1	aSyn 5UTR act -230
CCn1c(=O)c(C(=O)Nc2ccccc2C)c(O)c2ccccc21	aSyn 5UTR act -80.5
